Screens: PubChem BioAssay, National Center for Advancing Translational Sciences (NCATS)
TDP1 inh: inhibitors of human tyrosyl-DNA phosphodiesterase TDP1. recombinant TDP1, AlphaScreen DNA substrate cleavage. Potency, µM (titrated, usually from 130 µM), without a hit: at the top dose activity change, negative = inhibition, usual class: inhibitors. Q9NUW8. 0.28% of 350,000 active; note: potency is the fitted concentration of half-maximal effect; % is set by controls: 0 for no effect and ±100 for the full control effect; nearly all actives have a fitted effect of over 40% in size
Target sequence (Q9NUW8 whole entry, looked up): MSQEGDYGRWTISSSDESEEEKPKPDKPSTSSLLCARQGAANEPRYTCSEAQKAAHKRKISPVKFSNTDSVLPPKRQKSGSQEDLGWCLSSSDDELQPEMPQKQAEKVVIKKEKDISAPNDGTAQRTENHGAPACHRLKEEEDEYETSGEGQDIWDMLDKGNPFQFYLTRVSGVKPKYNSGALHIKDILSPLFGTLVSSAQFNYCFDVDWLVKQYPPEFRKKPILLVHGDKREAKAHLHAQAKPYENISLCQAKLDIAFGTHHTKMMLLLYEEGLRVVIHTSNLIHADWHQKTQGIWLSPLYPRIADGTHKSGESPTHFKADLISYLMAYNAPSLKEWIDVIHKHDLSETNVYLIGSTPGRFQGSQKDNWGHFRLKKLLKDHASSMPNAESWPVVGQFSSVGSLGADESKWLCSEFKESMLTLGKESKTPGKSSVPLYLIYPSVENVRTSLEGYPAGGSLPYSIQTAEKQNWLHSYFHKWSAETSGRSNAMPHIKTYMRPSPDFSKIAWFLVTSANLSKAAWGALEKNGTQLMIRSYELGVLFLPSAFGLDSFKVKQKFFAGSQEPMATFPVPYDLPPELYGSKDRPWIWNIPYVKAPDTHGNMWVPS
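Enzyme-compound mixtures sat 15 min at room temperature, followed by a 5 min reaction with 15 nM final substrate and 10 min with AlphaScreen beads. Recombinant human Tdp1 was used at 1 nM final.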
IL1B secr inh: inhibitors of inflammasome signaling (IL-1 beta secretion); 4.7% of 360,000 active; activity change, % at 57.5 µM; THP-1 LPS/ATP IL-1B secretion, AlphaLISA, 16 h; hits give low values; in the data active = activity change below about -50%; inconclusive = mostly about -30% to -49%; note: % is set by controls: 0 for no effect and ±100 for the full control effect
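Secreted IL-1B measured by AlphaLISA bead assay after 16 h compound exposure of THP-1 cells; compounds (final up to 57.5 uM) added 1 h before LPS (250 ng/mL) and ATP (1.25 mM) stimulation; lower signal means less secretion.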
DT40 TDP1 no CPT: qHTS for Inhibitors of human tyrosyl-DNA phosphodiesterase 1 (TDP1): qHTS in cells in absence of CPT; AID 686978, 2013; DT40 Tdp1-/- hTDP1 cells, no CPT, ATP luminescence, 48 h; 15% of 420,000 active; Potency, µM (doses to about 46.2 µM), for the others: top-dose activity change, negative = growth inhibition, most hits filed as inhibitors; note: potency is the fitted concentration of half-maximal effect; % is set by controls: 0 for no effect and ±100 for the full control effect; nearly all actives have a fitted effect of over 55% in size
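Growth of hTDP1-complemented DT40 Tdp1-knockout cells is measured by ATP luminescence after at least 48 hr compound exposure at 37 °C, with DMSO substituting for the 20 nM CPT used in the parallel screen.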
HepG2 tox: counter-screen for TGF-b inhibitors: cytotoxicity in HepG2 cells | Potency, µM (doses to about 46.1 µM), for the others: at the top dose activity change, negative = cytotoxicity, usual class: cytotoxic | HepG2 CAGA-GFP viability, ATP luminescence, 18 h | 0.76% of 410,000 active; note: potency is the fitted concentration of half-maximal effect
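HepG2 CAGA-GFP cells (1000/well, DMEM with 1% FBS) received compound, then TGF-beta at 500 pg/mL final, and were incubated 18 hours at 37 degrees C. Viability was read by CellTiter-Glo luminescence. Media-only wells were set as complete cell-killing and DMSO as no toxicity.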
TGFb inhibitor: inhibitors of TGF-b signaling; Potency, µM (series often up to 46.1 µM), for the others: at the highest dose activity, negative = inhibition, usual class: inhibitors; AID 588855; 1.2% of 410,000 active; HepG2 CAGA-GFP TGF-b/SMAD3 reporter, GFP fluorescence, 18 h; TGF-beta stimulated, 500 pg/mL final; note: potency is the fitted concentration of half-maximal effect; % is set by controls: 0 for no effect and ±100 for the full control effect; nearly all actives have a fitted effect of over 65% in size
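GFP signal (ex488/em500-530) from TGF-beta-stimulated HEPG2 CAGA-GFP cells, 500 pg/mL final, 18 h at 37 degrees C in DMEM plus 1% FBS, normalized to unstimulated and DMSO-stimulated controls.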
DT40 TDP1 CPT: DT40-hTDP1 cell growth loss with CPT. 12% of 420,000 active. chicken DT40 Tdp1-/-;hTDP1 cells + 20 nM CPT, ATP luminescence, 48 h. AID 686979. Potency, µM (series often up to 46.2 µM), for the others: at the top dose activity change, negative = growth inhibition, usual class: inhibitors; note: potency is the fitted concentration of half-maximal effect; % is set by controls: 0 for no effect and ±100 for the full control effect; nearly all actives have a fitted effect of over 55% in size
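Chicken DT40 Tdp1-/- cells stably complemented with human TDP1 were seeded at 400 cells/well in medium containing 20 nM camptothecin, exposed to pin-transferred compounds, and grown at 37 °C for at least 48 hr. Viability was read as ATP luminescence.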
* hit, by the source's call; ? = inconclusive; · = no result shown; ! = repeats disagree; [ ] = dose if it differs, or a comment. Shown are actives, neighbours in structure and some others; about 18% of the full set was active somewhere. Unless noted, calls come from the whole dose curve; as a rule, active = well fitted curve in the direction sought with a large enough effect; inconclusive = small, poorly fitted or top-dose-only effect, or another doubt; inactive = no such curve, though single readings can be large; an effect the other way counts as inactive or inconclusive.

SMILES	TDP1 inh	IL1B secr inh	DT40 TDP1 no CPT	HepG2 tox	TGFb inhibitor	DT40 TDP1 CPT
COc1ccc(C(=O)c2coc3c2C(=O)C(=O)c2ccccc2-3)cc1	11%	13	4.6µM*	-33%	?	2.6µM*
CC(=O)Nc1ccc(-c2noc(-c3csc([C@@H]4C[C@H](O)[C@@H](CO)O4)n3)n2)cc1	·	-55*	-15%	-2%	3%	-14%
CCOC(=O)c1c(-c2ccc(OC)cc2)nc2nonc2c1N	3%[56.1 µM]	29	2.6µM*	6%	1%	?
CC(=O)OCC(CCn1cnc2cnc(N)nc21)COC(C)=O	12%[56.1 µM]	·	-2%	·	·	0%
COc1ccc(S(=O)(=O)Nc2ccc3c(c2)N(C(C)=O)CCC3)cc1	-8%	8	16µM*	-29%	-14%	18µM*
Nc1nc(Cl)nc2c1ncn2C1OCC(O)C(O)C1O (centres undefined)	·	0	-15%	0%	?	-19%
COc1ccc(N(C)S(=O)(=O)c2ccc3c(c2)n(C)c(=O)c(=O)n3C)cc1	-5%	·	-7%	-11%	5%	-5%
O=C(CSc1nc2ccccc2n1Cc1ccccc1Cl)NCc1ccccc1	9%	·	23µM*	-1%	0%	15µM*
COC(=O)[C@@H]1C[C@@]2(O)[C@@H](O)[C@@H](O)[C@@H](O)C[C@H]2N1Cc1ccc(N2CCOCC2)cc1	4%	·	·	·	·	·
C=C1C=C(C(F)F)n2ncc(C(=O)NCc3ccc(Cl)cc3Cl)c2N1	·	·	16µM*	16%	5%	8.9µM*
COCCCn1c(=N)c(C(=O)NCc2cccnc2)cc2c(=O)n3cccc(C)c3nc21	·	·	?	-14%	·	-28%
CN1C(=O)Cc2cc(S(=O)(=O)CCC(=O)N3CCN(c4cccc(Cl)c4)CC3)ccc21	5%	·	8.2µM*	-2%	?	21µM*
CCOC(=O)c1cc(-c2ccc(OC)cc2F)nc2c1c(C)nn2CCC#N	1%	-50*	?	-50%	-1%	?
O=Cc1cc(Cl)ccc1OCCN1CCC(Cc2ccccc2)CC1	5%	-93*	16µM*	-57%	?	?
Cc1ccc(N(C)C(=O)C2CCCN(c3ncnc4c3nc3n4CCCCC3)C2)cc1C (centres undefined)	2%	·	9.2µM*	-41%	?	?
O=C(CCc1ccccc1)NCc1ccc2c(c1)OCO2	4%	17	-3%	2%	12%	-9%
N#C/C(=C\c1ccc(OCc2ccccc2)cc1)C(=O)Nc1ccc(C(=O)O)cc1	45µM*	-12	-14%	-10%	-3%	-8%
CCOc1ccc2[nH]c(=O)c(CN(Cc3ccccc3)C(=O)N3CCCC3)cc2c1	-1%	-18	?	-5%	-1%	21µM*
CC(=O)N[C@@H](CCC(N)=O)C(=O)O	·	·	-20%	·	·	4%
CCOc1ccccc1CN1[C@@H](c2ccc(OC)cc2)CC(C(=O)OC)(C(=O)OC)[C@H]1c1ccccc1	·	-13	15µM*	·	·	?
COc1ccc(N2C(=O)c3ccc(C(=O)OC(C)C)cc3C2=O)cc1	3%	4	5.8µM*	-66%	-2%	6.5µM*
O=C(CCN1CCCCCC1)c1ccccc1	1%	-3	3.7µM*	-3%	0%	3.3µM*
CCOc1cc(CNc2ccccc2)cc(Br)c1OCc1ccc(F)cc1	6%	?	?	-1%	-6%	?
COc1cccc(C(=O)Nc2cc([N+](=O)[O-])ccc2N2CCN(C)CC2)c1	8%	-11	-20%	-5%	-4%	?
COc1ccc(/C=N/NC(=O)CCCOc2ccc(Cl)cc2Cl)cc1	-5%	-19	4%	-37%	-25%	1%
SMILES	TDP1 inh	IL1B secr inh	DT40 TDP1 no CPT	HepG2 tox	TGFb inhibitor	DT40 TDP1 CPT
CN(C)c1ccc(/C=C2\CCc3cc(N)ccc32)cc1	·	·	-28%	-29%	-7%	5%
O=C1CC(NS(=O)(=O)c2cccnc2)CN1c1cccc(F)c1 (centres undefined)	·	16	0%	-13%	-10%	0%
Cc1c(Cc2ccccc2)c(=O)oc2c(O)c(O)ccc12	10%	174	?	-3%	-11%	-18%
O=C(C1CCN(c2ncnc3c2nc2n3CCCCC2)CC1)N1CCN(c2ccccc2)CC1	0%	·	21µM*	-23%	?	?
COc1ccccc1-c1ccnc(-n2ncc(C(=O)NC(c3cccnc3)C(F)(F)F)c2C)n1 (centres undefined)	·	·	?	·	·	-5%[9.04 µM]
Cc1cc(C)n(-c2nnc(C)n2/N=C/c2cc(Br)ccc2OCc2ccccc2)n1	1%	-13	?	-30%	-8%	?
CCC1(C)Cc2c(sc3c2c(=O)n(C)c2nnc(SCCc4ccccc4)n32)CO1 (centres undefined)	8%	2	23µM*	0%	-20%	?
Cn1cnnc1SCC(=O)NNC(=O)c1ccc([N+](=O)[O-])cc1	0%	12	19%	18%	6%	32%
CCOC(=O)C1CCN(C(=O)COc2ccc(Br)cc2Br)CC1	-1%	-66*	-6%	-2%	0%	-19%
Cc1cc(C(=O)N/N=C/c2cc(Br)cc(Br)c2OC(=O)c2cccc(F)c2)n[nH]1	5%	78	5.8µM*	-35%	-3%	5.8µM*
COc1ccc(CCNC(=O)c2cc3ccccc3oc2=O)cc1	·	1	3%	2%	-8%	10%
CCc1ccc(N(C(=O)c2ccco2)C(C(=O)NC2CCCC2)c2ccco2)cc1 (centres undefined)	·	?	16µM*	-2%	3%	?
O=C(NCCCN1CCCC1=O)c1c(O)nc2ccccn2c1=O	2%	13	-6%	5%	-7%	-17%
COC(=O)c1c(N)sc(C(=O)N2CCOCC2)c1C	7%	44	-12%	-1%	0%	-1%
CN(CC(=O)Nc1ccc(F)cc1)CC(=O)N1CCCCCC1	0%	0	16%	-4%	-6%	1%
COc1cccc(CNCc2ccc(SC)cc2)c1OC	0%	?	?	4%	26%	?
